Compound activity deposited in PubChem BioAssay by The Scripps Research Institute Molecular Screening Center.
rCAG binder: binds r(CAG) RNA repeats. 370,000 compounds, 1.3% hits. AID 651821. inhibition, % at 3 µM. r(CAG) RNA repeat, TO-PRO-1 dye displacement fluorescence;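 active means inhibition above the plate cutoff, the mean of all test compounds on that plate plus 3 SD, cut at about 35% in these data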;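 further: 0% = DMSO alone and 100% = 100 µM mitoxantrone as full dye displacement; higher means more dye released from RNA so lower well fluorescence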
HGIII-sPLA2 inh: Blocks human group III sPLA2 activity; 370,000 compounds, 0.56% hits; Q9NZ20; inhibition, % at 12.2 µM; QFRET BODIPY PC-A2 liposome hydrolysis, fluorescence;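 active means inhibition above mean plus 3 SD of compounds lying within the high and low control bounds, cut at about 19% in these data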;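 further: 0% = median of test compound wells and 100% = no enzyme DMSO wells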
Target sequence (Q9NZ20 whole entry, looked up): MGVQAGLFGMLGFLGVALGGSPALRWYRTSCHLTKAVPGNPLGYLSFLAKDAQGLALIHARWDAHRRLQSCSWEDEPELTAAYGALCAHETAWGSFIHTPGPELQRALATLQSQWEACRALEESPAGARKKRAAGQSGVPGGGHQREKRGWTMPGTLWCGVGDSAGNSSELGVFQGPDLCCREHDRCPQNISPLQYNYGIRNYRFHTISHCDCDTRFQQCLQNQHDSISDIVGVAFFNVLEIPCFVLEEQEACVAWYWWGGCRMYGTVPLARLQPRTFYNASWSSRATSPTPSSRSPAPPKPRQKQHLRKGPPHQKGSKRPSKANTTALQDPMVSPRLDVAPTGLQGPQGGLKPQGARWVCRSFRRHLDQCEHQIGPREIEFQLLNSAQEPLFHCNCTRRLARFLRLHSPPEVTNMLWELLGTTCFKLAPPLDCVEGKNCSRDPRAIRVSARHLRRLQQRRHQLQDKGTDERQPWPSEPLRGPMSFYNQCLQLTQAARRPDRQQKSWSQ
bovine MsrA act: bovine methionine sulfoxide reductase A activation. purified bovine MsrA, absorbance read-out. activation, % at 10.6 µM. 360,000 compounds, 0.3% hits; in the data active means activation above about 7.5%;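 further: 0% = vehicle and 100% = reference activator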
MsrA inh: inhibits bovine methionine sulfoxide reductase A. 360,000 compounds, 0.75% hits. AID 651718. inhibition, % at 15.5 µM. purified bovine MsrA, absorbance read-out;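 further: 0% = vehicle wells with enzyme and 100% = reference inhibitor wells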
PG9 binder: small molecules binding HIV-1 gp120 antibody PG9 | TR-FRET gp120-PG9 antibody binding | inhibition, % at 6.7 µM | 360,000 compounds, 0.43% hits | AID 624416; in the data active means inhibition above about 8.5%
MsrA inh confirm: bovine MsrA inhibition, confirmed. shares compounds with MsrA inh. purified bovine MsrA, absorbance read-out. inhibition, % at 15.5 µM. 2,300 compounds, 41% hits;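 further: coupled to thioredoxin reductase with NADPH and selenocystamine and DMSO as substrate; 0% = vehicle only and 100% = full effect of reference inhibitor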
* = called active by the depositor. Only some compounds are listed: those with a hit (about 3.2% of all), similar ones and a draw of the others. Unless noted, no stated cut-off is given here; in the data, active means inhibition above about 4.5%; inactive means the rest.

What do the screens show for `COc1ccc(/C=C\C(=O)c2c(O)ccc3c(C)cc(=O)oc23)cc1OC`?
rCAG binder: 19; HGIII-sPLA2 inh: -8; bovine MsrA act: -3; MsrA inh: 5.2*; PG9 binder: 1; MsrA inh confirm: 4

Results for Cc1ccccc1NC1=C/C(=N\S(=O)(=O)c2ccc(C(=O)O)cc2)c2ccccc2C1=O ?
rCAG binder: 32; HGIII-sPLA2 inh: -4; bovine MsrA act: -2; MsrA inh: 19*; PG9 binder: -6; MsrA inh confirm: 21*

Results for CC(=O)Nc1nc2nc(-c3ccccc3)cc(-c3ccccc3)n2n1 ?
rCAG binder: 1; HGIII-sPLA2 inh: 4; bovine MsrA act: -13; MsrA inh: 3; PG9 binder: 3

How did COc1cccc2c(=O)n(CC(=O)N3CCc4ccccc43)ccc12 do in these assays?
rCAG binder: 2; HGIII-sPLA2 inh: -2; bovine MsrA act: 0; MsrA inh: -1; PG9 binder: -2

How did CCOC(=O)[C@]12CCCCC/C=C\1N(CCc1ccc(Cl)cc1)C(=O)[C@H]2CC(=O)NCc1cccc(C(F)(F)F)c1 do in these assays?
rCAG binder: 3; HGIII-sPLA2 inh: -17

How did Cc1nc2c(=O)n(C)c(=O)n(C)c2nc1Cl do in these assays?
rCAG binder: -1; HGIII-sPLA2 inh: 10; bovine MsrA act: 1; MsrA inh: 4.7*; PG9 binder: 1; MsrA inh confirm: 2

Results for CN(C)CCCN1C(=O)c2cccc3c([N+](=O)[O-])ccc(c23)C1=O ?
rCAG binder: 3; HGIII-sPLA2 inh: 3; bovine MsrA act: -7; MsrA inh: 18*; PG9 binder: -1; MsrA inh confirm: 10*

What do the screens show for `Cc1nnc(SCC(=O)NCCN2C(=O)CSC2=O)n1-c1ccccc1`?
rCAG binder: -2; HGIII-sPLA2 inh: 4; bovine MsrA act: -8; MsrA inh: -1; PG9 binder: 0

What do the screens show for `Cc1ccc2c(c1)C1CS(=O)(=O)N(C3CCCC3)C(=O)N1C2` (centres undefined)?
rCAG binder: 3; HGIII-sPLA2 inh: 2

How did Cc1cccc(-c2nnc(NC(=O)c3ccco3)s2)c1 do in these assays?
rCAG binder: 6; HGIII-sPLA2 inh: 7; bovine MsrA act: -4; MsrA inh: 4.8*; PG9 binder: 4; MsrA inh confirm: 2

Results for NC(=O)CN1C(=O)C(O)(CC(=O)/C=C\C=C\c2ccccc2)c2ccccc21 (centres undefined) ?
rCAG binder: -7; HGIII-sPLA2 inh: 6; bovine MsrA act: -4; MsrA inh: 5.4*; PG9 binder: 0; MsrA inh confirm: 5.0*

How did O=C(CSCc1ccc(Cl)cc1Cl)Nc1ccccc1C(=O)Nc1ccc(C(=O)O)cc1 do in these assays?
rCAG binder: 8; HGIII-sPLA2 inh: -5; bovine MsrA act: -1; MsrA inh: 0; PG9 binder: 0

What do the screens show for `CC1(C)Cc2c(sc3nc(-c4ccccc4)n(N)c(=O)c23)CO1`?
rCAG binder: 2; HGIII-sPLA2 inh: -1; bovine MsrA act: -4; MsrA inh: 1; PG9 binder: -1

How did O=Cc1cn(-c2ccccc2)nc1-c1cccnc1 do in these assays?
rCAG binder: 0; HGIII-sPLA2 inh: 8; bovine MsrA act: -8; MsrA inh: 11*; PG9 binder: 0; MsrA inh confirm: 4

What do the screens show for `CS(=O)(=O)c1ccc2nc(NC(=O)c3ccco3)sc2c1`?
rCAG binder: 1; HGIII-sPLA2 inh: 9; bovine MsrA act: 0; MsrA inh: 5.7*; PG9 binder: 0; MsrA inh confirm: 4.7*

What do the screens show for `Cn1c(=O)[nH]c(Nc2ccccc2)c([N+](=O)[O-])c1=O`?
rCAG binder: 3; HGIII-sPLA2 inh: 2; bovine MsrA act: -8; MsrA inh: 6.4*; PG9 binder: -1; MsrA inh confirm: 4

How did CCOC(=O)C1(Cc2ccccc2)CCN(Cc2ccc(C(F)(F)F)cc2)CC1 do in these assays?
rCAG binder: 0; HGIII-sPLA2 inh: 6

How did Cc1nc(N/N=C/c2ccc(O)cc2O)cc(N2CCOCC2)n1 do in these assays?
rCAG binder: 5; HGIII-sPLA2 inh: -13; bovine MsrA act: -4; MsrA inh: 4.8*; PG9 binder: -3; MsrA inh confirm: 4
